From PubChem
SENP8 block-1: blocks the human protease SENP8; purified SENP8, Z-RLRGG-aminoluciferin cleavage, luminescence; inhibition, % at 10 µM; Q96LD8; 330,000 tested, 1.2% active; in the data active = inhibition above about 50%
SENP8 block-2: blocks human SENP8 cleavage of Nedd8 substrate; inhibition, % at 20 µM; Q96LD8; recombinant SENP8, Nedd8 substrate fluorescence; 360,000 tested, 0.64% active; AID 602440; in the data active = inhibition mostly above about 40%, no sharp cut-off; inactive = mostly below about 27%
LGR2 antag: Drosophila LGR2 receptor signaling inhibition. 380,000 tested, 0.35% active. HEK293 LGR2, CRE-luciferase, bursicon-stimulated, 4 h. inhibition, % at 9.99 µM;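 active = drop in luminescence signal, shown as inhibition above about 50% in the replicate tests, limit read from the data, passing the limit was not always enough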;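 also: agonist challenge used bursicon conditioned medium at about half maximal strength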
HSP90 inh: blocks HSP90-mediated luciferase refolding in reticulocyte lysate | Rabbit reticulocyte lysate, luciferase refolding luminescence, 3 h | inhibition, % at 5.6 µM | 290,000 tested, 0.91% active;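 active = inhibition above the screen-wide mean plus 3 SD, computed separately per campaign, cut at about 16% in these data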;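 also: inhibitors lower the luminescence because luciferase stays unfolded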
SENP7 block: inhibitors of human SENP7 protease. inhibition, % at 5 µM. AID 434973. 330,000 tested, 1.5% active. recombinant SENP7, Z-RLRGG-aminoluciferin luminescence, 40 min. Q9BQF6;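 active = inhibition above about 50% at the single test dose, limit read from the data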
Target sequence (Q9BQF6 706-1050 limits assumed): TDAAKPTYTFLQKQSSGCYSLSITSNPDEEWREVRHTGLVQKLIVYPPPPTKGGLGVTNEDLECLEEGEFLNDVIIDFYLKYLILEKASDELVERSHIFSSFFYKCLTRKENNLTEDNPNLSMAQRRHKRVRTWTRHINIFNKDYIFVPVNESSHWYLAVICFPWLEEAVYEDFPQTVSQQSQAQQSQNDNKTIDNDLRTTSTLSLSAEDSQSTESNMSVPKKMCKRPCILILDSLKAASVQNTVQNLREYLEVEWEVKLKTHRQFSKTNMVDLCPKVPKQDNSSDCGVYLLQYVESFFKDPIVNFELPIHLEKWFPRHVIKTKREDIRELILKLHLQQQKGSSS
SENP6 block: SENP6 protease inhibition; Recombinant SENP6 catalytic domain, aminoluciferin luminescence; 330,000 tested, 1.8% active; Q9GZR1; inhibition, % at 10 µM;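 active = inhibition above about 50% at the single tested dose, limit read from the data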
SENP8 confirm: confirmation of human SENP8 protease inhibitors; Recombinant SENP8, Z-RLRGG-aminoluciferin luminescence, 60 min; 6,200 tested, 40% active; inhibition, % at 12.5 µM; shares compounds with SENP7 block; AID 488912;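 active = mean inhibition across replicates above about 50%, limit read from the data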
SENP6 confirm: human SENP6 inhibition, confirmed | shares compounds with SENP7 block | recombinant SENP6, Z-RLRGG-aminoluciferin luminescence | inhibition, % at 12.5 µM | 6,200 tested, 58% active
SENP7 confirm: human SENP7 inhibition, confirmed | shares compounds with SENP7 block | recombinant SENP7, Z-RLRGG-aminoluciferin luminescence, 40 min | inhibition, % at 12.5 µM | 6,200 tested, 69% active | AID 488917
Casp3 SENP sel: caspase-3 inhibition (SENP selectivity assay); shares compounds with SENP7 block; purified caspase-3, Z-DEVD-aminoluciferin luminescence, 60 min; inhibition, % at 12.5 µM; 6,200 tested, 60% active; AID 488918;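 active = mean inhibition above about 50%, limit read from the data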
Target sequence (P42574 28-227 limits assumed): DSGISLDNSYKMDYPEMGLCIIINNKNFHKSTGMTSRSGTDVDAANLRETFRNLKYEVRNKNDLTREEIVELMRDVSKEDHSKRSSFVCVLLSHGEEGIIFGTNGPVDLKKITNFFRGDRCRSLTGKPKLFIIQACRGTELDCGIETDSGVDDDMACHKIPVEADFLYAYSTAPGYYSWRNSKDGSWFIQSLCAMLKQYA
Luc interf: luminescence interference (SENP counter-screen). shares compounds with SENP7 block. Pre-incubated SENP8/Z-RLRGG-aminoluciferin, luciferase luminescence interference. inhibition, % at 12.5 µM. 6,200 tested, 39% active. AID 488919;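 active = mean inhibition above about 50% when retested at one dose, limit read from the data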
Of the large screens only hits and unclear results are named; the others gave an inactive call (follow-up assays come after a bar, where shown). Most compounds without a hit are left out; they make up all but 2.3% or so of the library.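 The calls were made as follows, unless noted: active = mean inhibition above about 50% in the one-dose retest (limit read from the data); inactive = the rest.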

C[C@@H]1CCCCO[C@@H](CN(C)Cc2ccc(C(=O)O)cc2)[C@@H](C)CN([C@@H](C)CO)C(=O)c2cc(NS(=O)(=O)c3ccc(Cl)cc3)ccc2O1	none (no result: SENP8 block-1, SENP8 block-2, HSP90 inh, SENP7 block, SENP6 block)
NC(=O)c1ccccc1OCc1nc2ccccc2s1	none
COC(=O)c1sc(NC(=O)c2ccncc2)nc1C	SENP8 block-1 86, SENP7 block 94, SENP6 block 90 | SENP8 confirm 80 | SENP6 confirm 91 | SENP7 confirm 100 | Casp3 SENP sel 97 | Luc interf inactive
COc1ccc(S(=O)(=O)N[C@H]2CC[C@@H](CCNC(=O)CN3CCOCC3)O[C@H]2CO)cc1	none (no result: SENP8 block-1, SENP8 block-2, HSP90 inh, SENP7 block, SENP6 block)
CO[C@@H]1CN(C)C(=O)c2ccc(NC(=O)C3CCC3)cc2OC[C@@H](C)N(S(=O)(=O)c2ccc(Cl)cc2)C[C@H]1C	none (no result: SENP8 block-1, SENP8 block-2, HSP90 inh, SENP7 block, SENP6 block)
COc1ccc2c3c([nH]c2c1)[C@@H](CO)N(C(=O)Nc1ccc(F)cc1)CC31CCN(CC2CC2)CC1	none (no result: SENP8 block-1, SENP8 block-2, HSP90 inh, SENP7 block, SENP6 block)
Cc1cc(C)cc(NC(=S)Nc2cccc3cnccc23)c1	SENP8 block-1 81, SENP6 block 81 | SENP8 confirm inactive | SENP6 confirm inactive | SENP7 confirm inactive | Casp3 SENP sel inactive | Luc interf inactive
C(=N\Nc1ncnc2ccccc12)/c1ccccc1	SENP7 block 66 | SENP8 confirm 62 | SENP6 confirm 59 | SENP7 confirm 85 | Casp3 SENP sel 69 | Luc interf 68
O=C(O)c1cccc(Nc2ccc([N+](=O)[O-])cn2)c1	SENP8 block-1 90, SENP7 block 93, SENP6 block 91 | SENP8 confirm 92 | SENP6 confirm 92 | SENP7 confirm 101 | Casp3 SENP sel 83 | Luc interf 93
Oc1c(Br)cc(Br)cc1C=Nc1ccc2[nH]ncc2c1	SENP6 block 56 | SENP8 confirm inactive | SENP6 confirm inactive | SENP7 confirm inactive | Casp3 SENP sel inactive | Luc interf inactive
COc1ccccc1S(=O)(=O)N[C@H]1C=C[C@@H](CC(=O)N2CCCCC2)O[C@H]1CO	none (no result: SENP8 block-1, SENP8 block-2, HSP90 inh, SENP7 block, SENP6 block)
COC(=O)c1ccc(-c2ccc(Cl)cc2)nc1C	SENP8 block-1 58, SENP7 block 76, SENP6 block 76 | SENP8 confirm inactive | SENP6 confirm 64 | SENP7 confirm 90 | Casp3 SENP sel 52 | Luc interf inactive
CCc1cc[n+](C2=C([O-])c3ccccc3C(=O)/C2=N\S(=O)(=O)c2cccs2)cc1	SENP8 block-1 53, SENP8 block-2 90, SENP6 block 84 | SENP8 confirm inactive | SENP6 confirm 80 | SENP7 confirm inactive | Casp3 SENP sel inactive | Luc interf inactive
O=c1nc2c(-c3ccccc3F)n[nH]n2c2ccccc12	SENP8 block-1 90, SENP7 block 90, SENP6 block 85 (no result: LGR2 antag) | SENP8 confirm 79 | SENP6 confirm 92 | SENP7 confirm 100 | Casp3 SENP sel 93 | Luc interf 53
Nc1ncc(Br)cc1N=Cc1ccccc1	SENP6 block 72 (no result: LGR2 antag) | SENP8 confirm inactive | SENP6 confirm inactive | SENP7 confirm inactive | Casp3 SENP sel inactive | Luc interf inactive
O=C(Cc1cccs1)N/N=C\c1ccc([N+](=O)[O-])s1	none
CC(=O)OCCCNc1cc(Sc2ccc(Cl)cc2)c2nonc2c1[N+](=O)[O-]	LGR2 antag inconclusive (no result: SENP8 block-1, SENP7 block, SENP6 block)
CCN(CC)CCN(C(=O)c1ccc(C(=O)c2ccccc2)cc1)c1nc2cc3c(cc2s1)OCO3	none
Cc1ccc(Nc2n[nH]c(C)c2[N+](=O)[O-])cc1C	SENP6 block 58.5 | SENP8 confirm inactive | SENP6 confirm inactive | SENP7 confirm 83.7 | Casp3 SENP sel 52.6 | Luc interf inactive
CC(C)(C)c1ccc(C(=O)Nc2ccc(F)cc2)s1	SENP8 block-1 80, SENP7 block 73, SENP6 block 84 | SENP8 confirm 58 | SENP6 confirm 73 | SENP7 confirm 95 | Casp3 SENP sel 65 | Luc interf inactive
O=C(O/N=C1/CCSc2ccccc21)c1ccc(F)cc1	SENP7 block 87 | SENP8 confirm 73 | SENP6 confirm 92 | SENP7 confirm 89 | Casp3 SENP sel 79 | Luc interf inactive
CO[C@@H]1CN(C)C(=O)c2ccc(NC(=O)C3CC3)cc2OC[C@@H](C)N(CCC(F)(F)F)C[C@@H]1C	none (no result: SENP8 block-1, SENP8 block-2, HSP90 inh, SENP7 block, SENP6 block)
O=C(O)/C=C\C(=O)O	none (no result: LGR2 antag, HSP90 inh)
CCCNC(=O)C[C@@H]1CC[C@H]2[C@H](COc3ccc(NC(=O)c4cscn4)cc3C(=O)N2C)O1	none (no result: SENP8 block-1, SENP8 block-2, HSP90 inh, SENP7 block, SENP6 block)
Cc1ccc(C(=O)N/C(=C/c2ccc(-c3cccc([N+](=O)[O-])c3)o2)C(=O)NC(C)(C)C)cc1	none (no result: LGR2 antag)
N/C(=N\OC(=O)c1ccc(Br)cc1)c1ccccc1	SENP8 block-1 94, SENP7 block 99, SENP6 block 93 (no result: LGR2 antag) | SENP8 confirm 81 | SENP6 confirm 96 | SENP7 confirm 102 | Casp3 SENP sel 97 | Luc interf 53
C[C@H]1CN([C@@H](C)CO)C(=O)c2cc(NC(=O)CCCN(C)C)ccc2O[C@@H]1CN(C)Cc1ccccc1	none (no result: SENP8 block-1, SENP8 block-2, HSP90 inh, SENP7 block, SENP6 block)
Cn1nnc(-c2ccc(OCc3ccccc3F)cc2)n1	SENP8 block-1 91, SENP7 block 98, SENP6 block 97 (no result: LGR2 antag) | SENP8 confirm inactive | SENP6 confirm 94 | SENP7 confirm 101 | Casp3 SENP sel 79 | Luc interf inactive
Cc1noc(C)c1NC(=O)N(C)C[C@@H]1Oc2ncc(C#CC3CCCCC3)cc2C(=O)N([C@@H](C)CO)C[C@@H]1C	none (no result: SENP8 block-1, SENP8 block-2, HSP90 inh, SENP7 block, SENP6 block)
C[C@@H](NC(=O)C[C@@H]1CC[C@@H](NC(=O)C2CC2)[C@@H](CO)O1)c1ccccc1	none (no result: SENP8 block-1, SENP8 block-2, HSP90 inh, SENP7 block, SENP6 block)
COCC(=O)N1C[C@H]2[C@@H](c3ccccc31)[C@@H](CO)N2Cc1ccccc1F	none (no result: SENP8 block-1, SENP8 block-2, HSP90 inh, SENP7 block, SENP6 block)
CCS(=O)(=O)Nc1ccc2c(c1)C(=O)N(C)C[C@@H](OC)[C@@H](C)CN(C(=O)CN(C)C)[C@@H](C)CO2	none (no result: SENP8 block-1, SENP8 block-2, HSP90 inh, SENP7 block, SENP6 block)
O=C1Cc2ccccc2N1c1c(Cl)cccc1Cl	none (no result: LGR2 antag)
O=C(Nc1ccc(COc2ccccc2)cc1)Nc1cccc(C(=O)O)c1	SENP8 block-1 93, SENP7 block 92, SENP6 block 97 | SENP8 confirm inactive | SENP6 confirm 100 | SENP7 confirm inactive | Casp3 SENP sel 60 | Luc interf inactive
Cc1ccc(NC(=S)Nc2cccc3cnccc23)c(C)c1	SENP8 block-1 87, SENP7 block 77, SENP6 block 95 | SENP8 confirm inactive | SENP6 confirm inactive | SENP7 confirm inactive | Casp3 SENP sel inactive | Luc interf inactive
